According to the supplement of paper PMC10037445:
The full ranking holds about 2,900 compounds; the median of “NF-kB SEAP reporter activity, fold change vs agonist alone” is about 0.99, and the highest 2% start at about 2.6. For the sample, the highest values were picked, then their nearest neighbours and some compounds at random.

Assays:
RAW-Dual [1] = experiment: NF-kB SEAP reporter activity, fold change vs agonist alone; cytotoxicity flag (confluency mask): cytotoxic (confluency <70% of control); higher = enhanced NF-kB activity
Procedure, shortened: (§1)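 Supernatant from RAW-Dual macrophages was read after 20 hours for IRF by QuantiLuc luminescence and for NF-κB by QuantiBlue absorbance at 620 nm. The cells (50,000 cells/well in DMEM, 384-well plates, 37 °C, 5% CO2) had received 50 nL of library stock by pin tool and, 1 h later, a PRR agonist. Reporter activity is expressed relative to agonist-alone wells as fold change, and wells were flagged cytotoxic if IncuCyte confluency was under 70% of agonist controls in both mask sets.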

RAW-Dual [2] = experiment: NF-kB SEAP reporter activity, fold change vs agonist alone; higher = enhanced NF-kB activity; conditions: library stock concentration (final ~1000-fold dilution): 10 mM
Procedure, shortened: as §1

RAW-Dual [3] = experiment: NF-kB SEAP reporter activity, fold change vs agonist alone; cytotoxicity flag (confluency mask): not cytotoxic; higher = enhanced NF-kB activity
Procedure, shortened: as §1

[4] = agonist: ODN 1826 (TLR9) 0.5 ug/mL
[5] = agonist: Pam2CSK4 (TLR2/6) 0.1 ug/mL
[6] = agonist: Pam3CSK4 (TLR2/1) 0.1 ug/mL
[7] = cytotoxicity flag (confluency mask): not cytotoxic, agonist: Imiquimod (TLR7) […]
[8] = cytotoxicity flag (confluency mask): not cytotoxic, agonist: MPLA (TLR4) […]
[9] = cytotoxicity flag (confluency mask): cytotoxic (confluency <70% of control), agonist: Imiquimod (TLR7) […]
[10] = cytotoxicity flag (confluency mask): cytotoxic (confluency <70% of control), agonist: MPLA (TLR4) […]

OC1C=C2CCN3Cc4cc5c(cc4C(C1O)C23)OCO5 (configuration not stated) (library stock concentration (final ~1000-fold dilution): 10 mM)
NF-kB SEAP reporter activity (RAW-Dual [1]; agonist: LPS (TLR4) 0.1 ug/mL): 1.54
NF-kB SEAP reporter activity (RAW-Dual [1]; [4]): 1.05
NF-kB SEAP reporter activity (RAW-Dual [1]; [5]): 0.33
NF-kB SEAP reporter activity (RAW-Dual [1]; [6]): 0.552

CNCCC(Oc1ccccc1C)c1ccccc1.Cl (configuration not stated)
NF-kB SEAP reporter activity (RAW-Dual [2]; [7]): 1.52
NF-kB SEAP reporter activity (RAW-Dual [2]; [8]): 1.15

CNCCC(Oc1ccccc1C)c1ccccc1.Cl (configuration not stated) (library stock concentration (final ~1000-fold dilution): 10 mM)
NF-kB SEAP reporter activity (RAW-Dual [3]; agonist: LPS (TLR4) 0.1 ug/mL): 1.15
NF-kB SEAP reporter activity (RAW-Dual [3]; [4]): 0.76
NF-kB SEAP reporter activity (RAW-Dual [3]; [5]): 0.791
NF-kB SEAP reporter activity (RAW-Dual [3]; [6]): 1.01

NC(=O)C(=Cn1cnc(-c2cc(C(F)(F)F)cc(C(F)(F)F)c2)n1)c1cncnc1 (library stock concentration (final ~1000-fold dilution): 10 mM)
NF-kB SEAP reporter activity (RAW-Dual [3]; agonist: LPS (TLR4) 0.1 ug/mL): 0.331
NF-kB SEAP reporter activity (RAW-Dual [3]; [4]): 0.334
NF-kB SEAP reporter activity (RAW-Dual [3]; [5]): 0.13
NF-kB SEAP reporter activity (RAW-Dual [3]; [6]): 0.148

NC(=O)C(=Cn1cnc(-c2cc(C(F)(F)F)cc(C(F)(F)F)c2)n1)c1cncnc1
NF-kB SEAP reporter activity (RAW-Dual [2]; [7]): 0.765
NF-kB SEAP reporter activity (RAW-Dual [2]; [8]): 0.772

COc1cc2ncnc(Nc3ccc(Oc4ccccc4)cc3C)c2cc1OC.Cl
NF-kB SEAP reporter activity (RAW-Dual [2]; [7]): 1.37
NF-kB SEAP reporter activity (RAW-Dual [2]; [8]): 0.792

COc1cc2ncnc(Nc3ccc(Oc4ccccc4)cc3C)c2cc1OC.Cl (library stock concentration (final ~1000-fold dilution): 10 mM)
NF-kB SEAP reporter activity (RAW-Dual [3]; agonist: LPS (TLR4) 0.1 ug/mL): 1.05
NF-kB SEAP reporter activity (RAW-Dual [3]; [4]): 0.422
NF-kB SEAP reporter activity (RAW-Dual [3]; [5]): 0.297
NF-kB SEAP reporter activity (RAW-Dual [3]; [6]): 0.42

CN(C)CC1CCn2cc(c3ccccc32)C2=C(C(=O)NC2=O)c2cn(c3ccccc23)CCO1.Cl (configuration not stated) (library stock concentration (final ~1000-fold dilution): 10 mM)
NF-kB SEAP reporter activity (RAW-Dual [1]; agonist: LPS (TLR4) 0.1 ug/mL): 3.03
NF-kB SEAP reporter activity (RAW-Dual [1]; [4]): 0.276
NF-kB SEAP reporter activity (RAW-Dual [1]; [5]): 1.55
NF-kB SEAP reporter activity (RAW-Dual [1]; [6]): 1.77

CN(C)CC1CCn2cc(c3ccccc32)C2=C(C(=O)NC2=O)c2cn(c3ccccc23)CCO1.Cl (configuration not stated)
NF-kB SEAP reporter activity (RAW-Dual [2]; [9]): 1.68
NF-kB SEAP reporter activity (RAW-Dual [2]; [10]): 2.13

O=C(Nc1ccc([N+](=O)[O-])cc1O)Nc1ccccc1Br (library stock concentration (final ~1000-fold dilution): 10 mM)
NF-kB SEAP reporter activity (RAW-Dual [1]; agonist: LPS (TLR4) 0.1 ug/mL): 2.98
NF-kB SEAP reporter activity (RAW-Dual [1]; [4]): 2.14
NF-kB SEAP reporter activity (RAW-Dual [1]; [5]): 0.989
NF-kB SEAP reporter activity (RAW-Dual [1]; [6]): 1.7

CS(=O)(=O)Nc1ccc([N+](=O)[O-])cc1Oc1ccccc1
NF-kB SEAP reporter activity (RAW-Dual [2]; [7]): 0.516
NF-kB SEAP reporter activity (RAW-Dual [2]; [8]): 1.08

O=C(Nc1ccccc1)c1cc([N+](=O)[O-])ccc1Cl
NF-kB SEAP reporter activity (RAW-Dual [2]; [7]): 1.37
NF-kB SEAP reporter activity (RAW-Dual [2]; [8]): 0.89

O=C(Nc1ccccc1)c1cc([N+](=O)[O-])ccc1Cl (library stock concentration (final ~1000-fold dilution): 10 mM)
NF-kB SEAP reporter activity (RAW-Dual [3]; agonist: LPS (TLR4) 0.1 ug/mL): 0.722
NF-kB SEAP reporter activity (RAW-Dual [3]; [4]): 0.873
NF-kB SEAP reporter activity (RAW-Dual [3]; [5]): 0.881
NF-kB SEAP reporter activity (RAW-Dual [3]; [6]): 0.836

CS(=O)(=O)Nc1ccc([N+](=O)[O-])cc1Oc1ccccc1 (library stock concentration (final ~1000-fold dilution): 10 mM)
NF-kB SEAP reporter activity (RAW-Dual [3]; agonist: LPS (TLR4) 0.1 ug/mL): 1.05
NF-kB SEAP reporter activity (RAW-Dual [3]; [4]): 0.993
NF-kB SEAP reporter activity (RAW-Dual [3]; [5]): 0.937
NF-kB SEAP reporter activity (RAW-Dual [3]; [6]): 0.873

O=C(Nc1ccc([N+](=O)[O-])cc1O)Nc1ccccc1Br
NF-kB SEAP reporter activity (RAW-Dual [2]; [9]): 1.47
NF-kB SEAP reporter activity (RAW-Dual [2]; [10]): 1.48

FC(F)F.N=C(N)NCCCC1NC(=O)C(CCCCN)NC(=O)C(Cc2ccc(O)cc2)NC(=O)C(CC(=O)O)NC(=O)CNC1=O.O=C(O)C(F)(F)F.O=CO (configuration not stated) (library stock concentration (final ~1000-fold dilution): 10 mM)
NF-kB SEAP reporter activity (RAW-Dual [3]; agonist: LPS (TLR4) 0.1 ug/mL): 1.23
NF-kB SEAP reporter activity (RAW-Dual [3]; [4]): 0.997
NF-kB SEAP reporter activity (RAW-Dual [3]; [5]): 1.14
NF-kB SEAP reporter activity (RAW-Dual [3]; [6]): 0.899

FC(F)F.N=C(N)NCCCC1NC(=O)C(CCCCN)NC(=O)C(Cc2ccc(O)cc2)NC(=O)C(CC(=O)O)NC(=O)CNC1=O.O=C(O)C(F)(F)F.O=CO (configuration not stated)
NF-kB SEAP reporter activity (RAW-Dual [2]; [7]): 0.972
NF-kB SEAP reporter activity (RAW-Dual [2]; [8]): 1.04
